Test [1] deals with Lysosomal acid glucosylceramidase (Homo sapiens) (UniProt P04062). Nature of the test: Glucocerebrosidase-p2 (AID 348; in the data active means potency below about 10 µM; further: potency means the concentration at half of the fitted maximal effect). The conditions noted are these: purified GBA, blue fluorogenic substrate, 40 min. In short, it runs like this:
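Compounds titrated from 0.6 nM upwards against 0.2 nM enzyme in pH 5.9 citric acid/KH2PO4, taurocholate, tween-20; blue fluorogenic substrate 80 uM, 40 min room temperature, stopped and read Ex 365/Em 440 for AC50.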

A short description of test [2]: AP1 Signaling Pathway (AID 357).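 Further: ME-180 reporter cells stimulated with EGF at its EC50 level; on the % scale 0 is the no-effect control and ±100 the full control effect.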 The conditions noted are these: ME-180 AP-1-bla reporter, EGF-induced, beta-lactamase ratio, 5 h; at 7.69 µM (top of the series) unless noted. The procedure, abridged:
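Read-out was the 460nm/530nm emission ratio (excitation 405nm) after CCF4 loading for 2.5 hours at room temperature. Cells carried an AP-1-driven beta-lactamase reporter, were stimulated with EC50 EGF plus compound for 5 hours, and AC50 values came from titrations.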

Test [3] can be described thus: NFAT Signaling Pathway (AID 444).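 Further: carbachol stimulus at about its EC50 of 1 µM final; on the % scale 0 is the no-effect control and ±100 the full control effect.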 The conditions noted are these: Jurkat NFAT-bla M1, carbachol, beta-lactamase ratio, 5 h; at 7.69 µM (top of the series) unless noted. The procedure, abridged: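 Jurkat cells with NFAT-driven β-lactamase reporter and co-expressed M1 receptor, stimulated with carbachol (final 1 uM, ~EC50), compound titration, 5 h at 37 °C. CCF4 loaded 1 h at RT; 460/530 nm ratio gave %activity and AC50.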

Test [4] is described as follows: Stat Signaling Pathway (AID 446).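 Further: ME-180 cervical cancer cells given 40 pM IL-6 alongside compound; SIE-controlled beta-lactamase reporter measured as 460/530 nm FRET emission ratio; on the % scale 0 is the no-effect control and ±100 the full control effect.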 The conditions noted are these: ME-180 (cervical carcinoma) SIE beta-lactamase reporter, IL-6 stimulated, 5 h; at 7.69 µM (top of the series) unless noted. In short, it runs like this:
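ME-180 cells carrying a SIE-driven beta-lactamase reporter are stimulated with 40 pM IL-6 for 5 h at 37C in the presence of compound. The 460/530 nm FRET substrate ratio is read after 2.5 h at RT. Data are normalised to 300 pM IL-6 and to 125 nM JAK inhibitor controls.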

Test [5] has as its target Glucocorticoid receptor (Homo sapiens) (UniProt P04150). Nature of the test: GR-EFC Redistribution (AID 451; calls by dose curve; further: potency means the concentration at half of the fitted maximal effect). The conditions noted are these: CHO-K1 GR-EFC translocation, beta-gal luminescence, 2 h. The procedure, abridged: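 CHO-K1 cells expressing nuclear EA and GR-ED fragments of b-gal; compounds titrated up to 46 uM final, 2 h at 37 C. GR nuclear translocation read as complemented b-gal luminescence after 1 h RT detection.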

In test [6] the target is Mitogen-activated protein kinase 10 (Mus musculus) (UniProt Q61831). Description: JNK3 AlphaScreen Assay (AID 530).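 Further: kinase came from lysate of stimulated human HepG2 cells; signal reports phosphorylation of biotinylated GST-cJun 1-79 at Ser73 with 10 µM ATP; on the % scale 0 is the no-effect control and ±100 the full control effect.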 The conditions noted are these: JNK3 lysate, c-Jun phosphorylation; series mostly up to 57.1 µM. In short, it runs like this: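 Pre-activated (IL-1β/TNFα) JNK3 in HepG2 lysates phosphorylates biotin-GST-cJun(1-79), 10 uM ATP; anti-phospho-cJun(Ser73) AlphaScreen read at room temperature, pH 7.6 Tris buffer. Compounds pre-incubated 15 min as titrations.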

For test [7], the target named is 3',5'-cyclic-AMP phosphodiesterase 4B (Homo sapiens) (UniProt Q07343). Nature of the test: qHTS Assay for Inhibitors of PDE-IV (AID 607; active means well fitted activation curve with a large enough effect in the main read-out, with a control signal flat, not every such curve was filed as active; further: % of control where 0% means no effect). The conditions noted are these: HEK293 ACTOne CNG channel cells, membrane potential fluorescence; series mostly up to 22.9 µM. The procedure, abridged: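 HEK293 ACTOne cells with CNG channel (1000/well), endogenous PDE4; membrane potential dye, compounds up to 22.9 uM final. Fluorescence Ex 535/Em 590; RO 20-1724 (100 uM final) as reference.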
(In general: Quantitative high-throughput screening tests each substance at several concentrations.)

The nature of test [8]: qHTS Assay for Lipid Storage Modulators (AID 1519; calls by dose curve). The conditions noted are these: Drosophila S3 cells, BODIPY lipid droplet/cell ratio, laser cytometry, cells loaded with oleic acid; for activity change, negative = inhibition: at 57.5 µM (top of the series). The procedure, abridged:
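Cells seeded at 5,000 per well were treated with compounds over a concentration series and loaded with oleic acid (400 uM, as added). Lipid droplet fluorescence (488 nm excitation, 500-530 nm channel) was read by laser-scanning cytometry and normalized to 20 uM Triacsin C.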

Test [9] can be described thus: Primary qHTS for small molecule stabilizers of the endoplasmic reticulum resident proteome: Secreted ER Calcium Modulated Protein (SERCaMP) assay (AID 1508630; active means well fitted curve in the direction sought with a large enough effect; an effect the other way counts as inactive or inconclusive; further: on the % scale 0 is the no-effect control and ±100 the full control effect). The conditions noted are these: SH-SY5Y GLuc-SERCaMP (Gaussia luciferase released on ER calcium loss) secretion, thapsigargin, luminescence; series mostly up to 38.4 µM. The procedure, abridged:
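GLuc-SERCaMP-expressing SH-SY5Y cells, pretreated 16 h with compound, are challenged with thapsigargin to empty ER calcium stores; after 4 h, coelenterazine is added directly to the medium and luminescence is imaged.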

Test [10] addresses Cytochrome P450 3A4 (Homo sapiens) (UniProt P08684). Nature of the test: qHTS Assay for Activators of Cytochrome P450 3A4 (AID 885; active means well fitted curve in the direction sought with a large enough effect; an effect the other way counts as inactive or inconclusive; further: nearly all actives have a fitted effect of over 65% in size). The conditions noted are these: recombinant CYP3A4, Luciferin-PPXE luminescence, 60 min; series mostly up to 57.1 µM. The procedure, abridged:
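Human CYP3A4 (20 nM) with Luciferin-PPXE at 25 uM (its KM) in 200 mM KPO4; 10 min compound preincubation, then NADPH regeneration and 60 min reaction at RT. Luciferin read by luminescence; normalized to 57 uM ketoconazole full inhibition.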

The mark [11] stands for this setting: measured here: cell count channel max response.
[12] abbreviates: measured here: lipid channel max response.

Records with an inconclusive call do not appear. Calls of active or inactive are those of the source. Unless noted, the call rests on the fitted dose curve; in most records, active means well fitted curve in either direction with a large enough effect (not every such curve was filed as active); inconclusive means small, poorly fitted or top-dose-only effect, or another doubt; inactive means flat fitted curve, though single readings scatter.

Chain of Glucocorticoid receptor (Homo sapiens) (P04150 whole entry, looked up, the tested form may be a part): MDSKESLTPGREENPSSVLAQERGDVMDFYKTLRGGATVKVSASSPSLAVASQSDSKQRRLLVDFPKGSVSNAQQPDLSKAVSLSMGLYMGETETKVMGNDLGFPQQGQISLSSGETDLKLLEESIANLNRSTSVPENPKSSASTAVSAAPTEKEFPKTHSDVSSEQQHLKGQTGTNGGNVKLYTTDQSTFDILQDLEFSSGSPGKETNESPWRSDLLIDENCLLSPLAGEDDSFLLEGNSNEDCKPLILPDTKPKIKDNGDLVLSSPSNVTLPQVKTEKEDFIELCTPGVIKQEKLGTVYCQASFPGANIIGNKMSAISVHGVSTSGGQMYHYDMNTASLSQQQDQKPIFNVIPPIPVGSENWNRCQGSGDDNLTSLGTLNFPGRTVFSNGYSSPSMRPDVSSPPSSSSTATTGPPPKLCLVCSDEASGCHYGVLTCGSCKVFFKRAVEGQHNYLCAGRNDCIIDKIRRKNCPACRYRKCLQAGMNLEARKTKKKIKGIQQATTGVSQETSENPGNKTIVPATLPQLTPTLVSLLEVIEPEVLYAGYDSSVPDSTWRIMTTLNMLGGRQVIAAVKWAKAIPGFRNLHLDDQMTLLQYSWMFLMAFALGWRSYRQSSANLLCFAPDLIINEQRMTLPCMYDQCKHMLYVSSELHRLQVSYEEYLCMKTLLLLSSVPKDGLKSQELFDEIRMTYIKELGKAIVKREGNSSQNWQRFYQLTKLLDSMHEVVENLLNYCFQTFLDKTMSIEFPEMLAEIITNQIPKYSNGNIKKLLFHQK
Chain of Lysosomal acid glucosylceramidase (Homo sapiens) (P04062 whole entry, looked up): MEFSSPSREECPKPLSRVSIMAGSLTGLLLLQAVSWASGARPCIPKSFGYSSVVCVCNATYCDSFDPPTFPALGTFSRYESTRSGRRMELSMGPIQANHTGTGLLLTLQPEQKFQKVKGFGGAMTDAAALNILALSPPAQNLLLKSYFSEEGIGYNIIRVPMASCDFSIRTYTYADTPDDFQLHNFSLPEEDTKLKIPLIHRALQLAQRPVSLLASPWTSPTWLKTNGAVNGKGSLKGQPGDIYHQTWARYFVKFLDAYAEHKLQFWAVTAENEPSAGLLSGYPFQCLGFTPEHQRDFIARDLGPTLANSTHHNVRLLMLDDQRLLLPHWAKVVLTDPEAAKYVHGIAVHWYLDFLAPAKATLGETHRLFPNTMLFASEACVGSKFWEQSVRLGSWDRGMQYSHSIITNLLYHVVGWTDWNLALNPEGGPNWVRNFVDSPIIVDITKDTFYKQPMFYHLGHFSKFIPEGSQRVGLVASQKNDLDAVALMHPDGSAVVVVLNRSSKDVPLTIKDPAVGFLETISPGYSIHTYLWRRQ
Chain of 3',5'-cyclic-AMP phosphodiesterase 4B (Homo sapiens) (Q07343 whole entry, looked up): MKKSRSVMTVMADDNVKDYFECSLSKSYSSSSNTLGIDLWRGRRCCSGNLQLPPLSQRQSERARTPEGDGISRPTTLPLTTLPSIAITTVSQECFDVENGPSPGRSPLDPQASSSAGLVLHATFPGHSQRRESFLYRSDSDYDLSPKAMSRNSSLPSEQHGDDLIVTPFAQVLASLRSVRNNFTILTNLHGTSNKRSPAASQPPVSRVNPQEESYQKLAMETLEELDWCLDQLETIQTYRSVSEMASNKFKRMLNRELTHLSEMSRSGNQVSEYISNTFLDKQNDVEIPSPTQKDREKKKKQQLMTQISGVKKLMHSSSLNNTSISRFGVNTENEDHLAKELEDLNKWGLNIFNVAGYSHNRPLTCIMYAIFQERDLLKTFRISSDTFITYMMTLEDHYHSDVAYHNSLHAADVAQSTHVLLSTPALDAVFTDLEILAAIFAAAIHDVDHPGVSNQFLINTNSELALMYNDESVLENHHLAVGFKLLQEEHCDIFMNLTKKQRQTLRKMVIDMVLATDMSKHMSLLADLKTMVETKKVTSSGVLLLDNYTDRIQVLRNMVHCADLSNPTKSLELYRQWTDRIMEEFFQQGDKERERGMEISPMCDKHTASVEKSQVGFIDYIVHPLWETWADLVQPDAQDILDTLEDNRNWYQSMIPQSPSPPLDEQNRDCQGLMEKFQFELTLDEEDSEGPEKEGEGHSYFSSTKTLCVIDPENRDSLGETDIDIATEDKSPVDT
Chain of Cytochrome P450 3A4 (Homo sapiens) (P08684 whole entry, looked up): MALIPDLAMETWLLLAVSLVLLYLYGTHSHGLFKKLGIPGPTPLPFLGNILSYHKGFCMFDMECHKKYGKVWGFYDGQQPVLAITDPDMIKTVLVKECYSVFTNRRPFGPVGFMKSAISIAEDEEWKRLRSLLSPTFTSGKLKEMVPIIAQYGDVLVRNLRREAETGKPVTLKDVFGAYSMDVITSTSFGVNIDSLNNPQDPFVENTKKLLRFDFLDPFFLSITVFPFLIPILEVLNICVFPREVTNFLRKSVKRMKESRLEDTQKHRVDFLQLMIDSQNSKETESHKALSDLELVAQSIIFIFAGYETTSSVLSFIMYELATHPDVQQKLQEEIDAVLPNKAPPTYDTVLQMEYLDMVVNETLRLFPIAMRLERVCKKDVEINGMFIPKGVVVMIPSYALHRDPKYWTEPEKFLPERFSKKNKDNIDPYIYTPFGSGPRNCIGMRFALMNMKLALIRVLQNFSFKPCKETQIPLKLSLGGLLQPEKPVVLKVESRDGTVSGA

With `CC(=O)N1CCC2(CC1)CN(C(=O)Nc1cccc(C#N)c1)C2`, the Potency in [1] is > 11.4 µM (inactive); in test [5], > 46 µM (inactive). Also, the figures for the activity change, negative = inhibition in [2], in [3] and in test [8] were -2.26% (inactive), 4.7% (inactive) and 2.51% (inactive), respectively. The activity, negative = inhibition in [4] was 11.4% (inactive). Further, the Potency entry in test [6] and in test [7] was “inactive” throughout. Further, the results for the max response in test [8] (setting [11]) and in test [8] (setting [12]) were -2.48% and 1.82%, respectively. In addition, the outcome in test [9] was inactive.

On to `COCC(=O)N1CCC[C@@]2(CCN(C(=O)Nc3ccccc3)C2)C1`, for which the Potency in test [1] was > 11.4 µM (inactive); in test [5], > 46 µM (inactive). Besides, the activity change, negative = inhibition in [2] is -5.16% (inactive); in [3], 1.53% (inactive); in test [8] it was 5.08% (inactive). Besides, the activity, negative = inhibition in test [4] was -3% (inactive). In addition, the Potency entry in test [6] and in [7] was “inactive” each time. The max response came to 3.08% in test [8] (setting [11]) and 10.8% in [8] (setting [12]). Moreover, in [9], the result was inactive.

In the case of `O=C(Nc1cccc(F)c1)N1CC[C@@]2(CCCN(C(=O)c3ccncc3)C2)C1`, the Potency in test [1] was > 11.4 µM (inactive); in [5] it was > 46 µM (inactive). Besides, the activity change, negative = inhibition is -4.21% (inactive) in test [2], 9.18% (inactive) in test [3] and 5.32% (inactive) in [8]. For the same compound, in test [4], the activity, negative = inhibition was -6.29% (inactive). The Potency entry in test [6] and in [7] was “inactive” throughout. Further, the max response in test [8] (setting [11]) was 15.8%; in test [8] (setting [12]) it was 23.2%. Further, the outcome in test [9] was inactive.

Turning to `N#Cc1ccc(CN2CC[C@@]3(CCCN(C(=O)c4cccc(F)c4)C3)C2)cc1`, the Potency in [1] was > 11.4 µM (inactive); in [5], > 46 µM (inactive). The activity change, negative = inhibition was -24.8% (inactive) in [2], -12.5% (inactive) in test [3] and -0.514% (inactive) in [8]. Moreover, in [4], the activity, negative = inhibition was -4.01% (inactive). Also, the Potency result in test [6] and in [7] was “inactive” throughout. The max response was determined as 0.82% in test [8] (setting [11]) and 2.5% in test [8] (setting [12]). In addition, the outcome in test [9] was inactive.

For `Cn1cccc1C(=O)N1CCC[C@@]2(CCN(c3ncccn3)C2)C1`, the values for the Potency in test [1] and in test [5] were > 11.4 µM (inactive) and > 46 µM (inactive), respectively. In addition, the activity change, negative = inhibition in test [2] is -1.25% (inactive); in test [3], -9.56% (inactive); in test [8], 1.1% (inactive). Besides, the activity, negative = inhibition in test [4] is -1.27% (inactive). The Potency result in test [6] and in [7] was “inactive” in each case. Besides, the max response in [8] (setting [11]) is -6.2%; in [8] (setting [12]) it was -1.14%. Also, the result in [9] was inactive.

As to `O=C(c1cccc(F)c1)N1CCC[C@@]2(CCN(c3ccccn3)C2)C1`, the figures for the Potency in test [1] and in test [5] were > 11.4 µM (inactive) and > 46 µM (inactive), respectively. Also, the activity change, negative = inhibition in test [2] is -17% (inactive); in test [3] it was -7.81% (inactive); in [8], 6.88% (inactive). The activity, negative = inhibition in [4] is -6.48% (inactive). In addition, the Potency result in test [6] and in test [7] was “inactive” throughout. The max response in test [8] (setting [11]) was found to be 12.7%; in test [8] (setting [12]) it was 23.1%. Moreover, the outcome in test [9] was inactive.

With `O=C(Nc1cccc(F)c1)N1CC[C@@]2(CCCN(C(=O)c3csnn3)C2)C1`, the figures for the Potency in [1] and in [5] were > 11.4 µM (inactive) and > 46 µM (inactive), respectively. Also, the activity change, negative = inhibition in test [2] is -13.9% (inactive); in [3], 20.4% (inactive); in test [8], 3.72% (inactive). Moreover, in test [4], the activity, negative = inhibition was -1.73% (inactive). The Potency entry in test [6] and in test [7] was “inactive” throughout. Further, the max response was 12.5% in test [8] (setting [11]) and 18.5% in [8] (setting [12]). The result in test [9] was inactive.

As for `O=C(c1csnn1)N1CCC[C@@]2(CCN(Cc3cc(C(F)(F)F)cc(C(F)(F)F)c3)C2)C1`, the Potency is > 11.4 µM (inactive) in [1] and > 46 µM (inactive) in [5]. The activity change, negative = inhibition is -0.847% (inactive) in test [2], 2.05% (inactive) in test [3] and 5.01% (inactive) in test [8]. In test [4], the activity, negative = inhibition was -8.74% (inactive). Further, the Potency entry in [6] and in [7] was “inactive” in each case. Moreover, the max response turned out to be 20.3% in test [8] (setting [11]) and 22.1% in test [8] (setting [12]). For the same compound, in [9], the result was inactive.

Turning to `O=C(c1ccncc1)N1CCC[C@@]2(CCN(c3ccncc3)C2)C1`, the Potency in test [1] was > 11.4 µM (inactive); in [5] it was > 46 µM (inactive). Besides, the activity change, negative = inhibition in test [2] is -13.7% (inactive); in test [3], -14.9% (inactive); in test [8] it was 3.8% (inactive). Further, the activity, negative = inhibition in [4] was -3.85% (inactive). Further, the Potency result in test [6] and in [7] was “inactive” throughout. Besides, the max response in test [8] (setting [11]) came out at 9.21%; in test [8] (setting [12]), 15%. Also, the outcome in test [9] was inactive.

As to `Cc1noc(C)c1C(=O)N1CCC[C@@]2(CCN(C(=O)Nc3ccccc3)C2)C1`, the Potency in [1] was > 11.4 µM (inactive); in test [5], > 46 µM (inactive). Besides, the values for the activity change, negative = inhibition in test [2], in test [3] and in [8] were -22.6% (inactive), 19.8% (inactive) and 3.24% (inactive), respectively. In addition, in test [4], the activity, negative = inhibition is -2.21% (inactive). For the same compound, the Potency result in test [6], in test [7] and in [10] was “inactive” in each case. Also, the max response in test [8] (setting [11]) was 3.75%; in test [8] (setting [12]), 7.38%. Besides, the outcome in [9] was inactive.

As for `COCC(=O)N1CCC2(CCCN(c3ccccc3)C2)CC1`, the Potency is > 11.4 µM (inactive) in test [1] and > 46 µM (inactive) in test [5]. The activity change, negative = inhibition in test [2] was 4.54% (inactive); in [3], -7.94% (inactive); in test [8], 0.354% (inactive). Also, the activity, negative = inhibition in test [4] is -0.962% (inactive). The Potency result in [6], in test [7] and in [10] was “inactive” each time. Further, the max response in test [8] (setting [11]) was 4.96%; in test [8] (setting [12]), 6.05%. Also, in test [9], the result was inactive.

On to `O=C(c1cc(C(F)(F)F)cc(C(F)(F)F)c1)N1CCC2(CC1)CCN(c1ccccc1)CC2`, for which the Potency was > 11.4 µM (inactive) in test [1] and > 46 µM (inactive) in test [5]. In addition, the activity change, negative = inhibition in [2] was 24.2% (inactive); in test [3] it was -4.75% (inactive); in [8] it was -9.68% (inactive). Also, the activity, negative = inhibition in [4] is -7.04% (inactive). Further, the Potency entry in test [6] and in test [7] was “inactive” in each case. Moreover, the max response is 10.5% in test [8] (setting [11]) and 0.292% in test [8] (setting [12]). Moreover, the result in test [9] was inactive.

On to `COc1ccc(NC(=O)N2CCCC3(CCN(C(=O)c4ccncc4)CC3)C2)cc1`, for which the results for the Potency in test [1] and in test [5] were > 11.4 µM (inactive) and > 46 µM (inactive), respectively. Moreover, the activity change, negative = inhibition in [2] was -8.03% (inactive); in test [3] it was -13.4% (inactive); in test [8], 4.52% (inactive). The activity, negative = inhibition in test [4] was -2.92% (inactive). For the same compound, the Potency result in test [6] and in test [7] was “inactive” in each case. Moreover, the values for the max response in test [8] (setting [11]) and in [8] (setting [12]) were 10.2% and 18.3%, respectively. In addition, in test [9], the outcome was inactive.
